Measurements taken from PubChem BioAssay.

assay: compounds binding Alexa647 anti-His antibody – biochemical, small-molecule microarray, 635 nm fluorescence, artefact control for SMM control protein annotation, primary screen (AID 1128); settings: higher = more signal;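 also: score merges feature fluorescence with signal-to-noise for each printed compound spot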

| SMILES | composite z-score |
| --- | --- |
| CC(C)N1CC=CC23O[C@@H]4C=CCOC(=O)[C@@H]4[C@H]2C(=O)N(CCCCCO)[C@@H]3C1=O (stereo not given in full) | 2.11 |
| [N-]=[N+]=Nc1ccccc1C[C@@]1(C(=O)N2CCCCC2)N=C(c2ccc(OCCCO)cc2)O[C@@H]1c1ccccc1 | 1.63 |
| OCC1C=C(/C=C/c2ccccc2)CN1Cc1ccccc1Br (stereo not given) | 1.5 |
| C=CC[C@@]1(C(=O)N2CCCCC2)N=C(c2ccc(OCCCO)cc2)O[C@@H]1c1ccccc1N=[N+]=[N-] | 2.24 |
| CO[C@H]1O[C@H](CO)[C@@H](OC(=O)Nc2ccc(Oc3ccccc3)cc2)[C@H](OC(=O)Nc2ccc3c(c2)OCO3)[C@@H]1OC(=O)Nc1ccc2c(c1)OCO2 | 1.83 |
| COCCOC(=O)N1C(=O)[C@@]2(c3ccccc31)[C@H](C(=O)N1CCc3cc(OC)c(OC)cc3C1)[C@H]1C(=O)O[C@H](c3ccccc3)[C@H](c3ccccc3)N1[C@@H]2c1ccc(O)cc1 | 2.07 |
| CCCCC(=C=CC[C@@H](O)c1cccc(OCCO)c1)C[C@@H](O)c1ccccn1 | 2.56 |
| CCOC(=O)C[C@H]1[C@H](OC(=O)c2cc3ccccc3oc2=O)[C@@H](NC(=O)CC(C)C)c2cc(OCCCO)ccc2N1C(=O)c1ccccc1 | 0.615 |
| CC(C)(C)OC(=O)CC[C@@]1(C(=O)N2CCCCC2)N=C(c2ccc(OCCCO)cc2)O[C@@H]1c1ccccc1 | 1.87 |
| Cc1ccc(S(=O)(=O)N2C[C@@H](C(=O)O)[C@H](Sc3ccccc3)C[C@H]2c2ccccc2)cc1 | 0.617 |
| O=C1[C@H]2C=C(Br)[C@H](C[C@@H]2OCCCCCCO)[C@@]12CO2 | -0.847 |
| COc1ccc(C(=O)Nc2cccc(CN3C(=O)[C@]4(O[C@H](CCn5cc(CCO)nn5)[C@@H]([Si](C)(C)c5ccc(OC)cc5)[C@@H]4C)c4ccccc43)c2)cc1 | -0.0471 |
| C=C[C@H](C)[C@@H](OC(=O)Nc1ccc(SC)cc1)c1ccc(O)c2ccccc12 | 3.14 |
| COCCOC(=O)N1C(=O)[C@@]2(c3cc(C#CC4(O)CCCCCC4)ccc31)[C@H](C(=O)Nc1nc3ccccc3s1)[C@H]1C(=O)O[C@H](c3ccccc3)[C@H](c3ccccc3)N1[C@@H]2c1ccccc1OCCO | 2.46 |
| C=CCC(OC(C)=O)[C@@H]1[C@@H](N(Cc2ccc(-c3ccccc3)cc2)C(=O)Cc2ccc(F)cc2)c2cc(OCCCO)ccc2N1C(=O)c1ccc2ccccc2c1 (stereo not given in full) | -0.264 |
| CN(C)CCCC[C@@H]1NC(=O)[C@H]2C[C@@H](C(=O)NCCCCCN)[C@@H](c3cccc(OCCO)c3)N2C1=O | 2.91 |
| C=CC[C@]1(C(=O)NCc2ccccc2)N=C(c2ccc(OCCCO)cc2)O[C@H]1c1ccccc1CN=[N+]=[N-] | 1.25 |
| O=C(CS)NCCCCCNC(=O)[C@@H]1C[C@@H]2C(=O)NCC(=O)N2[C@@H]1c1ccc(O)cc1 | 1.79 |

| SMILES | composite z-score |
| --- | --- |
| C=CCC(OC(C)=O)[C@@H]1[C@@H](N(Cc2ccc(-c3cccc(C(F)(F)F)c3)o2)C(=O)c2cccc3ccccc23)c2cc(OCCCO)ccc2N1C(=O)Cc1ccc2ccccc2c1 (stereo not given in full) | 0.383 |
| C=CCC(OC(C)=O)[C@@H]1[C@@H](N(Cc2ccc(-c3cccc(C(F)(F)F)c3)o2)C(=O)Cc2ccc(OC)cc2)c2cc(OCCCO)ccc2N1C(=O)c1ccc2ccccc2c1 (stereo not given in full) | -0.448 |
| CC(C)CN1C(=O)[C@@]2(c3ccc([N+](=O)[O-])cc3)CC(=O)N(C3CCCCC3)[C@@H]2c2ccc(CO)cc21 | -0.75 |
| O=C1C2C=CC(C(O)C=Cc3ccc([N+](=O)[O-])cc3)N(n3cnnc3)C2C(=O)N1Cc1ccccc1 (stereo not given) | 1.88 |
| O=C1O[C@H](c2ccccc2)[C@H](c2ccccc2)N2[C@H]1[C@@H](C(=O)NC[C@H](O)c1ccccc1)[C@]1(C(=O)Nc3ccc(C#CC4=CCCCC4)cc31)[C@H]2c1ccccc1OCCO | 1.24 |
| O=C1NC(=O)C2C1C=CC(C(O)c1ccc(I)cc1)N2Nc1ccc(Cl)cc1Cl (stereo not given) | 0.258 |
| CC(C)CCC[C@@H](C)[C@H]1CC[C@@]2(C)C3=C(CC[C@]12C)[C@@]1(C)CC[C@H](OC(=O)c2ccc(C(F)(F)F)nc2)C(C)(C)C1CC3 (stereo not given in full) | 0.38 |
| CC(C)(C)OC(=O)CC[C@]1(C(=O)NCCN2CCOCC2)COC(c2ccc(OCCCO)cc2)=N1 | 1.34 |
| CN1C(=O)C2C=CC(C(O)c3ccccc3)N(N3CCCCC3)C2C1=O (stereo not given) | 0.841 |
| CC[C@@H]1C=C(C(=O)O)[C@H](c2cccc3ccccc23)N1S(=O)(=O)c1ccc(C)cc1 | 1.18 |
| C=CCNC(=O)[C@H]1[C@@H]2C(=O)O[C@@H](c3ccccc3)[C@@H](c3ccccc3)N2[C@@H](c2ccc(OCCO)cc2)[C@]12C(=O)Nc1ccc(C#CCC(C(=O)OC)C(=O)OC)cc12 | 2.47 |
| C=CCN1Cc2ccccc2[C@@H]2OC(c3ccc(OCCCO)cc3)=N[C@]2(CCS(=O)(=O)c2ccccc2)C1=O | 1.56 |
| C[N+](C)(C)CCCC[C@@H]1NC(=O)[C@H]2C[C@@H](C(=O)NCCCCCCNC(=O)CS)[C@@H](c3ccc(O)cc3)N2C1=O | 1.44 |
| CC(=O)Nc1cc(Br)ccc1C(=O)NCc1ccccc1 | 0.69 |
| O=C1C2C=CC(C(O)c3ccc4c(c3)OCO4)N(Nc3ccc([N+](=O)[O-])cc3)C2C(=O)N1c1ccccc1 (stereo not given) | 1.29 |
| COc1ccc(C(O)C2C=CC3C(=O)N(C)C(=O)C3N2N(c2ccccc2)c2ccccc2)c2ccccc12 (stereo not given) | 2.54 |
| COc1cc2c(cc1O)C=[N+](Cc1cc3c(cc1Br)OCO3)CC2 | -0.954 |
